Screening data from PubChem.
GLS inhibitor – blocks human kidney-isoform glutaminase activity; O94925; GLS enzymatic activity, qHTS titration; Potency, µM (doses to about 45.5 µM), for the others: top-dose activity change, negative = inhibition, usual class: inhibitors; 0.21% of 410,000 active
Target sequence (O94925 whole entry, looked up, canonical isoform): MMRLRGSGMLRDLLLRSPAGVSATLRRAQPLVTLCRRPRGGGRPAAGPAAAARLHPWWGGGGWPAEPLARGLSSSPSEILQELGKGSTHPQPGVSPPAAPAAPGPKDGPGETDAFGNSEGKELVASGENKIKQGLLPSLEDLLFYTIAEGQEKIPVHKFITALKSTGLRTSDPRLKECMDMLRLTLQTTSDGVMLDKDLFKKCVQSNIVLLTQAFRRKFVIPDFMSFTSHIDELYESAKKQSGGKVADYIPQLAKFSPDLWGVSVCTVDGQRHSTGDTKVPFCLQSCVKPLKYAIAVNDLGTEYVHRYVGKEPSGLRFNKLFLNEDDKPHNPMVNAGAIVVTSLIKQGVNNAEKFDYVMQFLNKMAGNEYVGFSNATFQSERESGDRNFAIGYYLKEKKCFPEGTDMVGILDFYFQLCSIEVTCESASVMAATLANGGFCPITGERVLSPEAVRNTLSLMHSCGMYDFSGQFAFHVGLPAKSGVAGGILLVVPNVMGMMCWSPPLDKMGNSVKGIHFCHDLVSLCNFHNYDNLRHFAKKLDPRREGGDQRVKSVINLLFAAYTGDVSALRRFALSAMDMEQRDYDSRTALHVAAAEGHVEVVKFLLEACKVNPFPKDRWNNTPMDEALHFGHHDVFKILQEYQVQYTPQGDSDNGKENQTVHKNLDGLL
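Read-out is an Amplex red fluorescence increase coupled through glutamate oxidase and HRP, measured before and after 30 min room-temperature incubation. hKGA is in 45 mM KH2PO4 (pH 8.2) with 0.02% Tween-20; glutamine added as 1mM solution.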
TrxR1 substrate – substrates of rat thioredoxin reductase 1 | O89049 | AID 588456 | 0.01% of 390,000 active | purified TrxR1 substrate turnover, NADPH consumption readout | Potency, µM (titrated, usually from 114 µM), inactives show at the top dose activity change, negative = substrate turnover; further: nearly all actives have a fitted effect of over 50% in size
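Rat TrxR1, dispensed at 90 nM, was prereduced with 400 uM NADPH (final) for 5 min at ~22 deg C, then incubated with compound 15 min before 400 uM selenite. A first-read NADPH fluorescence drop versus no-compound background flagged substrates.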
VDR inh – blocks the human vitamin D receptor | AID 504847 | VDR-SRC2-3 peptide fluorescence polarization, 2 h | 0.93% of 400,000 active | Potency, µM, inactives show max response, negative = inhibition, hits mostly inhibitors | P11473
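Inhibition of the VDR/SRC2-3 peptide interaction is quantified by fluorescence polarization. Compounds (23 nl, pintool) incubate with the reagents for 2 hours at ambient room temperature.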
Sfp inh – blocks B. subtilis Sfp PPTase activity. Q9F4F7. Biochemical Sfp PPTase activity, qHTS. 3.5% of 310,000 active. AID 1490. Potency, µM, without a hit: largest response in the series, negative = inhibition, hits mostly inhibitors;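 further: the enzyme is Sfp with the accession as filed and its product quenches rhodamine fluorescence; 0% = enzyme reaction without inhibitor and -100% = no enzyme wells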
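Step 1, compound plus 15 nM Sfp-PPTase, 15 min, room temperature. Step 2, add rhodamine-CoA (5 uM) and BHQ-2-YbbR (12.5 uM). Step 3, read 525/598 nm fluorescence at 0 and 30 min.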
GCN5L2 inh – GCN5L2 (KAT2A) acetyltransferase inhibition. 0.21% of 390,000 active. GCN5L2 HAT assay, ThioGlo1 CoA-SH fluorescence. Potency, µM (top dose mostly 58.9 µM), inactives show top-dose activity change, negative = inhibition, actives largely listed as inhibitors. Q92830
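Titration-based screen in which CoA formation is detected via maleimide probe ThioGlo1 (50uM) turning fluorescent on thiol reaction; substrates H3(1-25) 75uM and acetyl-CoA 70uM, GCN5L2 20nM, 20 min incubation at room temperature.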
rTrxR1 inhibitor – blocks rat thioredoxin reductase 1; recombinant rTrxR1, NADPH fluorescence consumption, selenite substrate; Potency, µM (series often up to 114 µM), inactives show at the highest dose activity change, negative = inhibition, most hits filed as inhibitors; 1% of 390,000 active; further: nearly all actives have a fitted effect of over 65% in size
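Rat TrxR1 (90 nM in the dispensed reagent) was pre-reduced with 400 uM NADPH for 5 min at room temperature, then incubated with compound for 15 min. After 400 uM selenite was added, NADPH fluorescence (Ex 340/Em 450 nm) was followed for 8 min.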
Starred values were filed as active, the others as inactive; ? = inconclusive; / = not tested or not shown; ! = not confirmed by another sample; [ ] = remark or other dose. Sampled rows, rich in hits. Any-hit rate of the full collection: about 3.8%. The call rests on the fitted dose curve; in most records, active means well fitted curve in the direction sought with a large enough effect; inconclusive means small, poorly fitted or top-dose-only effect, or another doubt; inactive means no such curve, though single readings can be large; an effect the other way counts as inactive or inconclusive. Unless noted, on the % scale 0 is the no-effect control and ±100 the full control effect; potency means the concentration at half of the fitted maximal effect.

SMILES	GLS inhibitor	TrxR1 substrate	VDR inh	Sfp inh	GCN5L2 inh	rTrxR1 inhibitor
Cc1cccc(-c2noc(-c3ccccc3C(=O)NCc3ccco3)n2)c1	-3%	-4%[57.1 µM]	-6%	40µM*	-7%	-15%[57.1 µM]
Cc1ccc(N2C(=O)C3C4C=CC(CNC(=S)Nc5ccc(F)cc5)(O4)C3C2=O)cc1 (stereo not drawn)	7%	-12%	-24%	14µM*	-2%	16µM*
CCN(CCC(=O)Nc1cc(OC)cc(OC)c1)Cc1ccccc1	9%	-1%	-4%	45µM*	-7%	3%
Cn1cc(Cl)c(C(=O)NNC(=S)NCc2ccco2)n1	6%	-1%	?	56µM*	-3%	1%
CC(C)(C)SCCNC(=O)CSc1ccccc1	-2%	8%[57.1 µM]	19%	/	/	39%[57.1 µM]
COc1ccc(C(=O)C2C(=O)C(=O)N(Cc3ccco3)C2c2cccs2)cc1 (stereo not drawn)	/	-14%	?	/	/	45µM*
Cc1ccc(/C=C/C(=O)OCC(=O)NCCN2C(=O)CSC2=O)o1	3%	-8%	-13%	32µM*	-4%	-8%[57.1 µM]
Cc1ccc(NC(=O)C2(C)CCN2Cc2csc3ccccc23)cc1 (stereo not drawn)	4%	/	/	/	/	/
Cc1c(Br)c(O)c(Br)c2sc(=O)oc12	15%	5%[57.1 µM]	?	2.8µM*	-25%	-25%[57.1 µM]
O=C(Nc1nc2c(F)cc(F)cc2s1)C1CC(=O)N(Cc2ccco2)C1 (stereo not drawn)	-13%	6%	?	10µM*	-13%	50µM*
COc1ccccc1C(=O)CSc1nccn1C	-1%	5%	-10%	56µM*	2%	14%
COc1ccccc1/C=C1/C(=O)ON=C1C	4%	-10%	50µM*	-28%	26%	?
NC(=O)c1ccccc1OCC(=O)N1CCCC1c1ccc2c(c1)OCCCO2 (stereo not drawn)	-12%	-1%	16%	/	-1%	-4%
Cc1cc(C(=O)c2cccs2)c(N)s1	4%	1%	?	50µM*	-7%	-24%
CC(C)(C)OC(=O)N/N=C\c1ccc(OC(=O)c2ccco2)cc1	0%	-4%	-3%	12%	-8%	13%[57.1 µM]
Cc1ccccc1NC(=O)c1c(C)[nH]c(=S)c(C#N)c1-c1ccc(Cl)cc1	0%	8%[57.1 µM]	-1%	-10%	0%	-37%
O=C(CN1CCN(C(=O)c2ccco2)CC1)Nc1ccccc1	-11%	7%	-2%	0%	0%	19%
Cc1ccc(Nc2nnns2)cc1	0%	-3%	79µM*	6.3µM*	24%	-17%
COc1cccc(=O)c2c(C)n(-c3ccc(C(=O)O)cc3)c(C)c12	-3%	-3%[57.1 µM]	6%	4.5µM*	-5%	1%[57.1 µM]
CCN(CC)C(=O)Oc1ccc2c(c1)O/C(=C\c1ccco1)C2=O	0%	4%	14%	?	-6%	?
COc1ccc(OC)c(N=C2C(=O)Nc3ccccc32)c1	13%	-5%	-12%	9%	0%	-18%
COc1ccc2c(/C=N/NS(=O)(=O)c3ccc(C)cc3)c[nH]c2c1	?	-8%	-6%	56µM*	-12%	?
COC(=O)c1ccccc1NC(=S)NC(=O)c1ccccc1	1%	0%	-18%	?	-7%	?
CCOC(=O)c1ccc2c(c1)C1C=CCC1C(C(=O)OCC)N2 (stereo not drawn)	3%	2%	-3%	45µM*	-9%	40µM*
Cc1cc(CNCCN(C)C)c(C)n1-c1cc(S(=O)(=O)N2CCOCC2)ccc1N1CCCC1	0%	27%	-14%	/	/	89µM*
SMILES	GLS inhibitor	TrxR1 substrate	VDR inh	Sfp inh	GCN5L2 inh	rTrxR1 inhibitor
COc1ccc(CCNC(=O)COc2ccc([N+](=O)[O-])cc2)cc1	?	1%	28µM*	13%	2%	19%[57.1 µM]
Cc1ccccc1N1C(S)=C(C#N)C(=O)NC1c1cccs1 (stereo not drawn)	-19%	2%[57.1 µM]	22µM*	6%	-7%	-21%[57.1 µM]
Clc1ccccc1-c1ccc2ncnc(N3CCNCC3)c2c1	/	/	?	6%	-6%	/
COc1ccc(/C=C/C(=O)C(C)(C)C)cc1OC	-4%	-10%	-9%	12%	4%	-1%[57.1 µM]
CCOC(=O)CNC(=O)CSc1nnc(-c2ccccc2)n1Cc1ccco1	2%	8%[57.1 µM]	11%	13µM*	-16%	-3%[57.1 µM]
CCOC(=O)C1=C(C)N(C)C(=S)NC1c1ccc(Cl)cc1 (stereo not drawn)	4%	-5%	-13%	-10%	-1%	-4%
CC(=O)Nc1ccc(SCC(=O)c2ccc(Br)s2)cc1	?	-5%	?	50µM*	-20%	53%
Cc1ccc(Nc2nc(-c3sc(N)nc3C)cs2)cc1	10%	-11%	79µM*	?	-28%	-16%
CCOC(=O)c1cc(-c2ccccc2)sc1NC(=O)c1ccc(OC)c(OC)c1	-1%	12%[57.1 µM]	79µM*	32µM*	33%	-21%[57.1 µM]
CN1C(=O)c2ccc(NC(=O)c3ccc(Cl)cc3Cl)cc2C1=O	-1%	8%	-8%	1%	0%	42%
COc1cccc(-c2c(-c3cc(OC)cc(OC)c3)n(C)c3ccc(Br)cc23)c1	-3%	15%[57.1 µM]	-20%	/	2%	10%[57.1 µM]
CC1CCN(C(=S)c2ccccc2O)CC1	12%	-3%	?	28µM*	0%	-19%
CCC(c1nnnn1Cc1ccco1)N(Cc1cc2cc(C)cc(C)c2[nH]c1=O)CC1CCCO1 (stereo not drawn)	?	8%	-13%	22µM*	-22%	?
C=CCn1c(SCc2nc3sc(C(=O)O)c(C)c3c(=O)[nH]2)nnc1-c1ccccc1	-4%	-7%	-16%	12%	-5%	6%[57.1 µM]
NCCc1nnc(SCC(=O)c2ccc(Cl)cc2)o1	4%	0%[57.1 µM]	-25%	56µM*	3%	-1%[57.1 µM]
Cc1ccc(-c2cn3c(n2)sc2cc(C(=O)NCCCc4ccccc4)ccc23)c(C)c1	-3%	18%	11%	/	-12%	38%
Cc1ccc(S(=O)(=O)N2CCOCC2)cc1NC(=O)COC(=O)CCC(=O)c1cccs1	20%	3%	-4%	2%	-1%	7%
COc1ccccc1Cc1nnc(NC(=O)C2CCN(C(=O)c3ccco3)CC2)s1	-16%	-6%	?	45µM*	-13%	7%
CCOC(=O)c1c(NC(=O)OC)sc2c1CCC2	6%	5%	-11%	32µM*	-2%	12%
Cc1cccn2c(=O)c3cc(C(=O)NCCc4ccccc4)c(=N)n(Cc4ccco4)c3nc12	-4%	9%[57.1 µM]	11%	32µM*	-10%	-7%[57.1 µM]
